Data published in PubChem BioAssay.
Activity calls are given as the source filed them.

Columns and labels:
[1] = small molecules captured by biotinylated probe aFSTL3 – biochemical, small-molecule microarray, fluorescence 635/667, stem cell growth factor project, primary screen (AID 1064); settings: higher = more signal;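 also: measures binding of the biotinylated anti-FSTL3 antibody to printed compounds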
[2] = binders from COS7 lysate, DM2A8 probe, primary screen, torsin A project, cell lysate, small-molecule microarray, fluorescence 635/667 (AID 1065); settings: higher = more signal, COS7 lysate expressing mutant human TOR1A
[3] = small molecules captured by biotinylated probe aFGF2 – biochemical, small-molecule microarray, fluorescence 635/667, stem cell growth factor project, primary screen (AID 1067); settings: higher = more signal;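 also: measures binding of biotinylated aFGF2 protein to printed compounds on slides; z-score merges feature fluorescence and signal-to-noise across triplicate slides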
[4] = small molecules captured by biotinylated probe aFGF10 – biochemical, small-molecule microarray, fluorescence 635/667, stem cell growth factor project, primary screen (AID 1071); settings: higher = more signal;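 also: score merges 667 nm spot intensity and signal to noise from triplicate slides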
[5] = target: Neurogenic locus notch homolog protein 2 (Homo sapiens) (UniProt Q04721); assay: small molecules binding Notch2 protein – biochemical, small-molecule microarray, 635 nm fluorescence, stem cell growth factors, primary screen (AID 1073); settings: higher = more signal
[6] = target: Pro-neuregulin-1, membrane-bound isoform (Homo sapiens) (UniProt Q02297); assay: small molecules binding neuregulin-1 protein – biochemical, small-molecule microarray, fluorescence 635/667, psychiatric disease protein project, primary screen (AID 1075); settings: NRG1 binding, 635 nm fluorescence, higher = more signal;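 also: score combines 667 nm spot fluorescence with signal to noise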
Sequence of Pro-neuregulin-1, membrane-bound isoform (Homo sapiens) (Q02297 whole entry, looked up, the tested form may be a part, canonical isoform): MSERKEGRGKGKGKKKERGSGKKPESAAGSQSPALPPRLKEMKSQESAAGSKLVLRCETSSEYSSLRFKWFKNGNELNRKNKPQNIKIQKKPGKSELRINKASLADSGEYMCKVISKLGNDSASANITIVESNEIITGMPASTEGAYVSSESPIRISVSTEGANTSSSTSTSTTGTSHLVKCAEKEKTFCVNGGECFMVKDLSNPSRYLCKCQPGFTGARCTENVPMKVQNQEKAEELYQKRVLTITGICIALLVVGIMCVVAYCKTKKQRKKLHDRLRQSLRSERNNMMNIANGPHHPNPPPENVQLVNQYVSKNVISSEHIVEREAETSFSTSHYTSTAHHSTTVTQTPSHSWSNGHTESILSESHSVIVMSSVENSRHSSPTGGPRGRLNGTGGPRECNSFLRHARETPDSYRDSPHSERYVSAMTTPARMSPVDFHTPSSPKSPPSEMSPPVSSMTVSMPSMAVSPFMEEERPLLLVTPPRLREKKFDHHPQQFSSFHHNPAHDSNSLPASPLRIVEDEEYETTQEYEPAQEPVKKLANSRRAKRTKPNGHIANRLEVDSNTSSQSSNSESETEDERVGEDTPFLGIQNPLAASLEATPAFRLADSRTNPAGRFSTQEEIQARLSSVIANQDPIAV

[7] = system: Neuregulin-1 EGF-like domain; assay: small molecules binding NRG1 EGF domain – biochemical, small-molecule microarray, 635 nm fluorescence, primary screen (AID 1081); settings: higher = more signal;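 also: binding of the protein to compounds printed on small-molecule microarray slides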
[8] = FRG1 expression reporter modulators in myotubes – cell-based, C2C12 myotubes, firefly/Renilla luciferase, luminescence, FRG1 inhibition for FSHD, primary screen (AID 1084); settings: FRG1 promoter luciferase, higher = more signal, called active from +8 up or from −8 down
[9] = small molecules captured by biotinylated probe aFST – biochemical, small-molecule microarray, fluorescence 635/667, stem cell growth factor project, primary screen (AID 1086); settings: higher = more signal;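 also: score merges 667 nm fluorescence with signal-to-noise of each printed compound spot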
[10] = binders of probe aHhip on microarray, primary screen, stem cell growth factor project, biochemical, small-molecule microarray, fluorescence 635/667 (AID 1087); settings: higher = more signal;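 also: score merges spot fluorescence at 667nm with spot signal to noise ratio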
[11] = system: PRMT1 (protein arginine N-methyltransferase 1); assay: small molecules binding arginine methyltransferase PRMT1 – biochemical, small-molecule microarray, 635 nm fluorescence, primary screen (AID 1088); settings: higher = more signal;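 also: binding of Prmt1 protein to compounds spotted on small-molecule microarray slides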
[12] = growth effects on S. cerevisiae YJM789 – YJM789 clinical isolate, OD600, 24 h, basal, primary screen (AID 1089); settings: higher = more signal, called active from +8 up or from −8 down;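 also: growth of clinical yeast isolate S. cerevisiae YJM 789 seeded 1000 cells per well; test concentration not given here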
[13] = S. pombe growth modifiers, basal conditions – strain 972, OD600, 24 h, no modulator, primary screen (AID 1090);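 also: basal condition with compound alone and no growth modifier present; test concentration not given here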; settings: S. pombe 972 growth, higher = more signal, called active from +8 up or from −8 down
[14] = budding yeast growth modifiers under rapamycin – strain BY4716, OD600, 96 h, primary screen (AID 1091); also: test concentration not given here; settings: S. cerevisiae BY4716 + rapamycin, higher = more signal, called active from +8 up or from −8 down
[15] = target: Torsin-1A-interacting protein 2 (Homo sapiens) (UniProt Q8NFQ8); assay: small molecules binding lysate-expressed LULL1 – cell lysate, human LULL1 lysate, 635/667 nm fluorescence, primary screen (AID 1092); settings: small-molecule microarray, hLULL1 lysate binding, 635 nm fluorescence; higher = more signal;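 also: probe is lysate of COS7 cells overexpressing human LULL1; score merges per-feature 667 nm fluorescence with signal-to-noise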
Sequence of Torsin-1A-interacting protein 2 (Homo sapiens) (Q8NFQ8 whole entry, looked up): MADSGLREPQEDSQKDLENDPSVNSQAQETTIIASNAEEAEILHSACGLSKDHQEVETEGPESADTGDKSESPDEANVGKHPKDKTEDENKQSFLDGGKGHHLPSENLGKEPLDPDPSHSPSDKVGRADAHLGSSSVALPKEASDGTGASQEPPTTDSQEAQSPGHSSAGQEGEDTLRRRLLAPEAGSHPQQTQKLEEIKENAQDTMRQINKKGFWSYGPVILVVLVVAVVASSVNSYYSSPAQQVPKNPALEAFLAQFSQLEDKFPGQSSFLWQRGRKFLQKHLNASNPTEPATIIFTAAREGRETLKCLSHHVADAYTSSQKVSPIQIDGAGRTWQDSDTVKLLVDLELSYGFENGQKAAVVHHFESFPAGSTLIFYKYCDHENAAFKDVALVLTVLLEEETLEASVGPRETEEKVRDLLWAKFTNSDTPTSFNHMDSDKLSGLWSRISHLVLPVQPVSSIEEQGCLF

[16] = optical density change of DRC41 E. coli – strain DRC41, OD650, 24 h, E. coli filamentation project, primary screen (AID 1093);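 also: MC1000 strain lacking acrAB efflux and sulA so SOS filamentation is blocked; test concentration not given here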; settings: E. coli DRC41 growth, higher = more signal, called active from +8 up or from −8 down
[17] = probe aLefty2 binding to arrayed compounds – biochemical, biotinylated probe, 635/667 nm fluorescence, primary screen (AID 1094); settings: small-molecule microarray, higher = more signal;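 also: score merges spot fluorescence near 667 nm with spot signal-to-noise ratio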
[18] = system: Noggin (protein binding on small-molecule microarray); assay: small molecules binding Noggin protein – biochemical, 635/667 nm fluorescence, primary screen (AID 1095); settings: 635 nm fluorescence, higher = more signal;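 also: score merges 667 nm feature fluorescence with signal to noise over triplicate slides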
[19] = target: Neurogenic locus notch homolog protein 3 (Homo sapiens) (UniProt Q9UM47); assay: small molecules binding NOTCH3 protein – biochemical, 635/667 nm fluorescence, primary screen (AID 1096); settings: small-molecule microarray, 635 nm fluorescence, higher = more signal
Sequence of Neurogenic locus notch homolog protein 3 (Homo sapiens) (Q9UM47 whole entry, looked up): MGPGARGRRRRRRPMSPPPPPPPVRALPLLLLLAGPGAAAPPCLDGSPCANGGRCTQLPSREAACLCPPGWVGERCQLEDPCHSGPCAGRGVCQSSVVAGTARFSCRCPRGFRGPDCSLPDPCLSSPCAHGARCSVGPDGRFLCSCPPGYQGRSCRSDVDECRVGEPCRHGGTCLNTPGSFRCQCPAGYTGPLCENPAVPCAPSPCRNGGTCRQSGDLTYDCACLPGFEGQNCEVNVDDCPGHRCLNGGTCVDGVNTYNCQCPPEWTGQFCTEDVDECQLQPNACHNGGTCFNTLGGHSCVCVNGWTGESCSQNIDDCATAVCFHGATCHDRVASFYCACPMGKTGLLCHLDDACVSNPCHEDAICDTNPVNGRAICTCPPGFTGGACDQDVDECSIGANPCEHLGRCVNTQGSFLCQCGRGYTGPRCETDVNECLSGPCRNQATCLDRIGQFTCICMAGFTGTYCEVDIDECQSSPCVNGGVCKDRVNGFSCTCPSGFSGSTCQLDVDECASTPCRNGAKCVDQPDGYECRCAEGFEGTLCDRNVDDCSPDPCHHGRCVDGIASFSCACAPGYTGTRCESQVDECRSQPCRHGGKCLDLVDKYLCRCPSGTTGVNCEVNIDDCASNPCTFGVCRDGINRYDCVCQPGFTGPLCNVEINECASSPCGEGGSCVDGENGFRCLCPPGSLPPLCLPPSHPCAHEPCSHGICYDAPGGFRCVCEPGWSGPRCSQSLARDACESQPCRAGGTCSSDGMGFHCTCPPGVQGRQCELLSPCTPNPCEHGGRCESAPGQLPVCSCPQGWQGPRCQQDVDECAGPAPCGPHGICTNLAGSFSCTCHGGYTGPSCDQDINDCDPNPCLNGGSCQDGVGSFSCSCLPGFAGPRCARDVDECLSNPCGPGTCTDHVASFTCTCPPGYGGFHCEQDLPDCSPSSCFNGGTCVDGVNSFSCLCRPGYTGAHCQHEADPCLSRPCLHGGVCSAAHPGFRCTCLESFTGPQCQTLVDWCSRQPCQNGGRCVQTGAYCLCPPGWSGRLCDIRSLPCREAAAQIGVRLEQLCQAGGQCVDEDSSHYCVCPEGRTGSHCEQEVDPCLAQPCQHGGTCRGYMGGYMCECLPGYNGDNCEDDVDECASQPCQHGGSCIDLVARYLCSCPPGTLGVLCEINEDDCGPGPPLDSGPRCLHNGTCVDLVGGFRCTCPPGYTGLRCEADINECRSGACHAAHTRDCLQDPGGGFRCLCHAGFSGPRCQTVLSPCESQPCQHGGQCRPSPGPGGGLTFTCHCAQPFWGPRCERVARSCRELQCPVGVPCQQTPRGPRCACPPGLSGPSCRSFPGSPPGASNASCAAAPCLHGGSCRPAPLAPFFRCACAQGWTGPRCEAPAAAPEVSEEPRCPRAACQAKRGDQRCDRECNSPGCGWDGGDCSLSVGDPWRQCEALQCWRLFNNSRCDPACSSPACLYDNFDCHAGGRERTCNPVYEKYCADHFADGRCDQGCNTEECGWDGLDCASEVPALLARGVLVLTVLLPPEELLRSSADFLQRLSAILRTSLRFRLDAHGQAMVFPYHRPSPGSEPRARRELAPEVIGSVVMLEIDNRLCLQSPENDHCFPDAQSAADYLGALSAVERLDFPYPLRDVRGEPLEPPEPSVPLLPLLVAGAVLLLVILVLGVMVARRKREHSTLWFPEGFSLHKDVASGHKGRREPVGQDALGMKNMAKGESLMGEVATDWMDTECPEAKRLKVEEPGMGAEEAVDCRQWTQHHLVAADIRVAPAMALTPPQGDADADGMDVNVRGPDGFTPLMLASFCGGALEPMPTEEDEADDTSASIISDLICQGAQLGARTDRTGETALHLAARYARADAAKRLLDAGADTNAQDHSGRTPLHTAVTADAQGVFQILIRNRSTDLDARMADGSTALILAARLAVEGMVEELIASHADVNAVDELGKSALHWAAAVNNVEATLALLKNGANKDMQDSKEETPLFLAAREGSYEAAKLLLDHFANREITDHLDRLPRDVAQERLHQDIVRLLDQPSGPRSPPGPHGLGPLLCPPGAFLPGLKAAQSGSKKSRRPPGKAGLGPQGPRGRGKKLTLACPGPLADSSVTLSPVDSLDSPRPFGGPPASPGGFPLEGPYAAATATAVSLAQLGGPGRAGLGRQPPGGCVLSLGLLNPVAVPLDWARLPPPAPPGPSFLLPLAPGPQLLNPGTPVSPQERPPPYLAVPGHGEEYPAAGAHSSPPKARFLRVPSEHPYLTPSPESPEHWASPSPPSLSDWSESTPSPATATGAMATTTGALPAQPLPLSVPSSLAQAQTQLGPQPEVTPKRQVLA

[20] = probe aEGFR binding to arrayed compounds – biochemical, biotinylated probe, 635/667 nm fluorescence, primary screen (AID 1097); settings: small-molecule microarray, higher = more signal;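 also: probe is a biotinylated anti-EGFR antibody binding compounds printed on slides; score combines fluorescence near 667 nm and signal to noise of each spot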

Row | Compound | composite z-score [1] | composite z-score [2] | composite z-score [3] | composite z-score [4] | composite z-score [5] | composite z-score [6] | composite z-score [7] | z-score [8] | composite z-score [9] | composite z-score [10] | composite z-score [11] | z-score [12] | z-score [13] | z-score [14] | composite z-score [15] | z-score [16] | composite z-score [17] | composite z-score [18] | composite z-score [19] | composite z-score [20]
1 | O=C1C2C=CC(C(O)c3ccc([N+](=O)[O-])cc3)N(Nc3ccccc3)C2C(=O)N1c1ccccc1 (stereo not given) | -0.228 | 0.0467 | 0.0589 | -0.115 | 1.4 | 1.07 | 1.25 | -0.699 (inactive) | 0.564 | 0.211 | 0.44 | -0.247 (inactive) | 0.485 (inactive) | 0.495 (inactive) | 2.68 | -0.8 (inactive) | -0.0469 | -0.456 | 1.03 | -0.0509
2 | O=C1O[C@H](c2ccccc2)[C@H](c2ccccc2)N2[C@H]1[C@@H](C(=O)N1CCN(c3ncccn3)CC1)[C@]1(C(=O)Nc3ccccc31)[C@H]2c1ccc(O)cc1 | 0.258 | 0.918 | -0.0718 | 0.366 | 0.239 | 1.23 | 1.28 | 1.07 (inactive) | 0.3 | 0.0972 | 1.51 | 1.92 (inactive) | 0.116 (inactive) | 3.6 (inactive) | 3.06 | 0.913 (inactive) | 0.032 | 0.0775 | 0.305 | -0.0936
3 | O=C1c2ccccc2[C@](Cc2ccccc2I)(C(=O)O)[C@H](c2ccc(CO)cc2)N1Cc1ccccc1 | 0.877 | 0.996 | -0.101 | 0.0611 | 0.19 | 1.51 | 1.23 | -1.1 (inactive) | -0.0119 | -0.226 | 1.55 | -2.23 (inactive) | -0.912 (inactive) | -1.22 (inactive) | 2.5 | 0.66 (inactive) | 0.0299 | -0.57 | -0.0277 | -0.027
4 | C=CCC(OC(C)=O)[C@@H]1[C@@H](N(Cc2cc3ccccc3o2)C(=O)c2cccc3ccccc23)c2cc(OCCCO)ccc2N1C(=O)c1ccc2ccccc2c1 (stereo not given in full) | -0.16 | -0.267 | -0.0993 | 0.277 | -0.0361 | -0.223 | 0.272 | -4.21 (inactive) | 0.296 | -0.128 | -0.305 | 0.0315 (inactive) | -0.943 (inactive) | -0.0147 (inactive) | 0.583 | -0.234 (inactive) | 0.0826 | 0.413 | 0.222 | -0.139
5 | C=CCC(OC(C)=O)[C@@H]1[C@@H](N(Cc2cccc3ccccc23)C(=O)c2cccc3ccccc23)c2cc(OCCCO)ccc2N1C(=O)Cc1ccc2ccccc2c1 (stereo not given in full) | -0.101 | -0.391 | -0.116 | 0.19 | -0.168 | -0.371 | -0.648 | -1.89 (inactive) | -0.0942 | -0.166 | -0.254 | -0.796 (inactive) | 0.0827 (inactive) | -1.45 (inactive) | -0.0809 | -0.225 (inactive) | -0.193 | 0.0493 | 0.002 | -0.0675
6 | [N-]=[N+]=Nc1ccccc1[C@@H]1OC(c2ccc(OCCCO)cc2)=N[C@]1(Cc1ccccc1)C(N)=O | 0.379 | -0.334 | -0.0543 | 0.505 | 0.824 | 1.17 | 0.884 | 0.377 (inactive) | 0.277 | -0.0994 | -0.0138 | 0.622 (inactive) | -1.21 (inactive) | -0.026 (inactive) | 2.04 | 1.74 (inactive) | 0.0529 | -0.231 | 0.383 | 0.224
7 | C=CCC(OC(C)=O)[C@@H]1[C@@H](N(Cc2cc3ccccc3o2)C(=O)Cc2ccc(OC)cc2)c2cc(OCCCO)ccc2N1C(=O)Cc1ccc2ccccc2c1 (stereo not given in full) | 0.0169 | -0.94 | -0.0348 | -0.377 | -0.368 | -0.359 | 0.331 | -0.906 (inactive) | 0.0598 | 0.0505 | -0.328 | 0.225 (inactive) | 0.232 (inactive) | 0.738 (inactive) | 0.783 | -0.0576 (inactive) | -0.115 | -0.507 | -1.01 | -0.145
8 | CCCCC(O)C1C=CC2C(=O)NC(=O)C2N1Nc1ccccn1 (stereo not given) | -0.197 | -0.0611 | -0.0691 | 0.329 | 0.949 | 0.699 | 0.683 | 0.86 (inactive) | 0.0344 | -0.128 | -0.357 | 0.374 (inactive) | 0.667 (inactive) | 0.0569 (inactive) | 0.0273 | -1.73 (inactive) | -0.0825 | -0.0426 | -0.421 | -0.067
9 | O=C1C2C=CC(C(O)C(c3ccccc3)c3ccccc3)N(Nc3ccccc3)C2C(=O)N1c1ccccc1 (stereo not given) | 0.35 | 0.0239 | 0.128 | 0.244 | 1.63 | 1.66 | 1.17 | -0.996 (inactive) | 1.01 | -0.318 | 1.55 | 0.838 (inactive) | 0.0855 (inactive) | 0.281 (inactive) | 3.23 | -1.15 (inactive) | 0.0731 | 0.351 | 1.03 | 0.056
10 | CC#CCO[Si](C#CCCCCCC)(C(C)C)C(C)C | 1.3 | -0.134 | -0.24 | -1.16 | -1.9 | -0.353 | 0.439 | -0.524 (inactive) | -1.3 | -0.341 | 0.276 | 0.176 (inactive) | -19.1 (active) | -1.61 (inactive) | 0.373 | -0.0013 (inactive) | 0.137 | -2.8 | -1.16 | -0.466
